ChEMBL document CHEMBL2218924, “A broad activity screen in support of a chemogenomic map for kinase signalling research and drug discovery” (Biochem J, 2013)

Target: T1, Myotonin-protein kinase (Homo sapiens) (UniProt Q09013)
T1 sequence (whole entry): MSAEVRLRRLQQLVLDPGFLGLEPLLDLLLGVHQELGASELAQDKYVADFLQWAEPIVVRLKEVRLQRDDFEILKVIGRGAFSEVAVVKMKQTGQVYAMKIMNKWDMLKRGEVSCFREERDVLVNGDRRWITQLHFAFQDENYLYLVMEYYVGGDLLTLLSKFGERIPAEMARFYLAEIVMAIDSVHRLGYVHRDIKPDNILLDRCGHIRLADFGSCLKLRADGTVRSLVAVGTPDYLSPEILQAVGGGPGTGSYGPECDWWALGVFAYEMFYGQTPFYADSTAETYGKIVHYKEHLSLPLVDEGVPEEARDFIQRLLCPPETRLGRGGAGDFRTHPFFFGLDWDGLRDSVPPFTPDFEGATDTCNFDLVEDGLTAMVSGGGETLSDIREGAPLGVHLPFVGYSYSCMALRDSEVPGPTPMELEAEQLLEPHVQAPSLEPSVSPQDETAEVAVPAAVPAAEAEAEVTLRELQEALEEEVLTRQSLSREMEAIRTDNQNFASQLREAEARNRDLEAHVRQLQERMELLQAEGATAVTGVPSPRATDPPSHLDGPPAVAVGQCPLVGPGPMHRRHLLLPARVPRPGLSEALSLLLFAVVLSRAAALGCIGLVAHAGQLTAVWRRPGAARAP
Details: at 1 µM

Compared with `CC(C)[C@H](CO)Nc1nc(Nc2cccc(Cl)c2)c2ncn(C(C)C)c2n1`, `CCn1cnc2c(Nc3cccc(Cl)c3)nc(N[C@@H]3CCCC[C@@H]3N)nc21` is higher in residual activity: 98% for the first, 123% for the second.

Going from `COC(=O)[C@@]1(O)C[C@H]2O[C@]1(C)n1c3ccccc3c3c4c(c5c6ccccc6n2c5c31)C(=O)NC4` to `O=c1[nH]c2ccccc2n1C1CCN(Cc2ccc(-c3nc4cc5[nH]cnc5cc4nc3-c3ccccc3)cc2)CC1`, the residual activity rises from 116% to 133%.

Compared with `C[S+]([O-])c1ccc(-c2nc(-c3ccc(F)cc3)c(-c3ccncc3)[nH]2)cc1` (stereo not given), `COc1cc2ncnc(Nc3ccc(OCc4ccccc4)cc3)c2cc1OC` is lower in residual activity: 122% for the first, 105% for the second.

Going from `N/C(=N\[N+](=O)[O-])N/N=C\c1ccc(-c2cccc([N+](=O)[O-])c2)o1` to `O=[N+]([O-])/C=C/c1ccc2c(c1)OCO2`, the residual activity rises from 98% to 137%.

First: O=C1c2ccccc2-c2nc3nnnn3nc21
Second: O=C1Nc2ccc3ncsc3c2/C1=C/c1c[nH]cn1
The residual activity of the first is higher: 127% for the first, 120% for the second.

Compared with `COc1ccc2c(c[n+](C)c3c4cc5c(cc4ccc23)OCO5)c1OC`, `CC(C)(C)c1cc(C=C(C#N)C#N)cc(Br)c1O` is lower in residual activity: 111% for the first, 98% for the second.

Target: T1, Myotonin-protein kinase (Homo sapiens)
Details: at 10 µM

Going from `CC(C)[C@H](CO)Nc1nc(Nc2cccc(Cl)c2)c2ncn(C(C)C)c2n1` to `CCn1cnc2c(Nc3cccc(Cl)c3)nc(N[C@@H]3CCCC[C@@H]3N)nc21`, the residual activity falls from 89% to 80%.

Compared with `COC(=O)[C@@]1(O)C[C@H]2O[C@]1(C)n1c3ccccc3c3c4c(c5c6ccccc6n2c5c31)C(=O)NC4`, `O=c1[nH]c2ccccc2n1C1CCN(Cc2ccc(-c3nc4cc5[nH]cnc5cc4nc3-c3ccccc3)cc2)CC1` is higher in residual activity: 65% for the first, 143% for the second.

Going from `C[S+]([O-])c1ccc(-c2nc(-c3ccc(F)cc3)c(-c3ccncc3)[nH]2)cc1` (stereo not given) to `c1cc(-c2cnn3cc(-c4ccc(OCCN5CCCCC5)cc4)cnc23)ccn1`, the residual activity falls from 102% to 80%.

Compared with `N/C(=N\[N+](=O)[O-])N/N=C\c1ccc(-c2cccc([N+](=O)[O-])c2)o1`, `O=[N+]([O-])/C=C/c1ccc2c(c1)OCO2` is higher in residual activity: 84% for the first, 134% for the second.

Compared with `O=C1c2ccccc2-c2nc3nnnn3nc21`, `O=C1Nc2ccc3ncsc3c2/C1=C/c1c[nH]cn1` is lower in residual activity: 148% for the first, 105% for the second.

Going from `COc1cc2ncnc(Nc3ccc(OCc4ccccc4)cc3)c2cc1OC` to `COc1ccc2c(c[n+](C)c3c4cc5c(cc4ccc23)OCO5)c1OC`, the residual activity rises from 103% to 126%.

`CC(C)(C)c1cc(C=C(C#N)C#N)cc(Br)c1O` was tested, and the residual activity was 107%.
